Laboratory results taken from PubChem BioAssay (NCI).
This is part of a sample that, as a whole, favours compounds with a hit. Of some 83,000 tested, about 20% had one in any assay.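 Method: cells in 96-well plates; compound added at one concentration; 48 h incubation; percent growth measured; values under 10 scored active.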 A number with no mark means an inactive call. Calls of active or inactive are those of the source.

How the values were obtained:
Assay in all cases: NCI-60 one-dose screen, 48 h (100 = growth as untreated, 0 = no growth, -100 = all killed)
Conditions in all cases: 10 µM unless noted
HCT-15 colon = system: HCT-15 colon
HT29 colon = system: HT29 colon
SNB-19 CNS = system: SNB-19 CNS
U251 CNS = system: U251 CNS
PC-3 prostate = system: PC-3 prostate
SK-MEL-5 melanoma = system: SK-MEL-5 melanoma
UACC-62 melanoma = system: UACC-62 melanoma
LOX IMVI melanoma = system: LOX IMVI melanoma
SK-MEL-28 melanoma = system: SK-MEL-28 melanoma

Row | SMILES | growth (HCT-15 colon) | growth (HT29 colon) | growth (SNB-19 CNS) | growth (U251 CNS) | growth (PC-3 prostate) | growth (SK-MEL-5 melanoma) | growth (UACC-62 melanoma) | growth (LOX IMVI melanoma) | growth (SK-MEL-28 melanoma)
1 | CCOC(=O)c1c(NS(=O)(=O)c2ccc(C)cc2)sc2c1CCC1(C2)OCCO1 | 98.3% | 104% | 98.7% | 99.1% | 87.1% | 95.2% | 78.2% | 98.9% | 101%
2 | Brc1ccc(-c2[nH]ncc2-c2c[nH]c3ccccc23)cc1 | 94.9% | 109% | 97% | 93.9% | 77.4% | 100% | 91.7% | 89.7% | 107%
3 | Brc1cccc(-c2cc(-c3ccc4nccnc4c3)[nH]n2)c1 | 9.57% [25 µM] (active) | 5.66% [25 µM] (active) | 30.5% [25 µM] | 21.7% [25 µM] | 27% [25 µM] | 20.9% [25 µM] | 38.1% [25 µM] | 18.6% [25 µM] | 64.9% [25 µM]
4 | COc1ccc(N=Cc2c(O)ccc3c2oc2cc(Cl)c(O)c(Cl)c23)cc1 | 86.6% | 105% | 104% | 87.8% | 103% | 96.3% | 84.2% | 64.5% | 141%
5 | CCc1ccc(-c2ccc(=O)n(-c3ccc(S(N)(=O)=O)cc3)n2)cc1 | 29.7% | 11.8% | 57.6% | 35% | 35% | 12.9% | 38.5% | 55.1% | 49.4%
6 | Cc1cc(N)n(S(=O)(=O)c2oc(-c3ccccc3)nc2C#N)n1 | 61.8% | 90.4% | 93.1% | 86.7% | 100% | 100% | 90.8% | 68.2% | 106%
7 | COc1ccc(Nc2[nH]n3c(=O)cc(C)nc3c2C(N)=O)c(OC)c1 | 102% | 92.2% | 96% | 94.1% | 99.7% | 98.1% | 84% | 95.6% | 109%
8 | Cc1ccc(CSC(=N)N)cc1C | 116% | 104% | 98.7% | 111% | 87.7% | 105% | 97.8% | 91.9% | 111%
9 | O=C(CSc1nc2ccccc2[nH]1)c1ccc(N2CCOCC2)cc1 | 99.4% | 113% | 98.7% | 103% | 100% | 105% | 97.1% | 94.8% | 114%
10 | CCCCOc1ccc(/C=C2/SC(N3CCOCC3)=NC2=O)cc1OCC | 98.6% | 104% | 90.8% | 95.2% | 87.1% | 98.7% | 88.6% | 89.1% | 97.4%
11 | CCN1CCN(CC(=O)N2c3cccc4cccc(c34)N(C(=O)CN3CCN(CC)CC3)C2c2cn(-c3ccccc3)nc2-c2cccc([N+](=O)[O-])c2)CC1 | -45.5% (active) | -41.5% (active) | 8% (active) | -82.1% (active) | 21.6% | -92.5% (active) | -82.4% (active) | -82.1% (active) | -87.6% (active)
12 | Cc1ccc2ccccc2c1C[n+]1ccccc1 | 107% | 92% | 101% | 83.6% | 83.4% | 110% | 99.8% | 94.5% | 110%
13 | COc1ccc(NC(=O)c2c(Nc3ccc(OC)cc3OC)n[nH]c2N)c(OC)c1 | 104% | 102% | 90.3% | 96.4% | 90.6% | 79.9% | 68% | 101% | 96.6%
14 | COc1ccc(S(=O)(=O)n2cc(C(=O)C(=O)Nc3ccncc3)c3ccccc32)cc1F | 84.2% | 83.9% | 78.9% | 77.4% | 79.8% | 73.5% | 65.5% | 70.2% | 92.2%
15 | O=[N+]([O-])c1cccc(-c2nc3sccn3c2-c2ccnc(NCCCNS(=O)(=O)c3ccc(C(F)(F)F)cc3)n2)c1 | 17.6% | 36.8% | 69% | 60.9% | 12% | -45.5% (active) | -13.2% (active) | 17.6% | 49.8%
16 | COc1cc(/C(C#N)=C/c2ccc3c(c2OC)OCO3)cc2c1OCO2 | 33% | 0.067% (active) | 31.2% | 18.9% | 40.8% | 36.9% | 18.5% | 24.2% | 45.7%
17 | CCOC(=O)c1cn2c3c(cccc3c1=O)C(=O)/C(=C/c1cccc(Cl)c1Cl)C2 | 117% | 99.9% | 94.9% | 94.6% | 90.8% | 91.2% | 67.9% | 99.7% | 106%
18 | COc1cc(-c2nn(-c3cccc(NC(=O)Nc4ccc(Cl)c(Cl)c4)c3)cc2-c2ccncc2)ccc1Cl | 12.7% | 1.12% (active) | 27.2% | -6.02% (active) | -17.6% (active) | -80% (active) | -65.1% (active) | 1.38% (active) | 4.96% (active)
19 | N#Cc1c(-c2ccccc2)cc(-c2ccccc2)n(CC(=O)NO)c1=O | 16.8% | 33.5% | 77% | 52.5% | 34.9% | 14.6% | 64.5% | -90.5% (active) | 75.7%
20 | COc1ccc(/C=C2/C(=O)NC(SCC(=O)N3CCN(c4cc5c(cc4F)c(=O)c(C(=O)O)cn5C4CC4)CC3)=NC2N)cc1OC (configuration not stated) | 98.9% | 112% | 102% | 102% | 99.2% | 104% | 102% | 103% | 105%
21 | COc1cc(/C=C/C(=O)/C=C/c2cc(OC)c3c(c2)OCO3)cc2c1OCO2 | 69.1% | 6.92% (active) | 80.3% | 45.1% | 83.7% | 80.9% | 75.1% | 54% | 119%
22 | CCN(CC)CCC(CNc1ccnc2cc(Cl)ccc12)c1ccc(Cl)cc1 (configuration not stated) | -9.14% (active) | -4.66% (active) | 10.7% | -61% (active) | 36.9% | -96.3% (active) | -74.5% (active) | -1.91% (active) | -91.8% (active)
23 | C1=Cc2ccccc2N(c2nnc(-c3ccccc3)o2)c2ccccc21 | 45.8% | 102% | 96.7% | 66.8% | 60.6% | 72% | 86.4% | 79.9% | 98.2%
24 | COc1ccc(-c2cnoc2-c2ccc(OC)cc2O)cc1 | 26.7% | 24.1% | 42.4% | 25.6% | 53.2% | 15.8% | 28.9% | 41.2% | 45%
25 | Cc1ccc(N2CCN(C(C)C(N)=O)CC2)cc1 (configuration not stated) | 115% | 118% | 101% | 107% | 105% | 110% | 91.4% | 107% | 119%
26 | COc1ccc(Cn2cc3c(c2-c2cc(OC)c(OC)c(OC)c2)CCc2cnoc2-3)cc1 | 17.5% | 11% | 44.3% | 29.3% | 25.7% | 17% | 40.5% | 38.1% | 45%
27 | FC(F)(F)c1ccccc1-c1cn2c(ccc3ccccc32)n1 | 55.4% | 42.2% | 83% | 88.5% | 79.4% | 80.7% | 55.4% | 74.5% | 81.8%
28 | CCOC(=O)/C(C#N)=C1/C(=O)Nc2ccccc21 | 106% | 112% | 104% | 113% | 94.2% | 115% | 103% | 99% | 115%
